A short description of assay [1]: NCI Yeast Anticancer Drug Screen. Data for the rad50 strain (AID 155).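 Note: 0% = growth of vehicle-only cultures of the same strain.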 The conditions noted are these: S. cerevisiae rad50 strain growth inhibition, hits give high values. In short, it runs like this:
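Relative growth inhibition (compound vs vehicle) was measured in yeast with a defined repair-gene alteration.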

A short description of assay [2]: NCI Yeast Anticancer Drug Screen. Data for the mec2-1 strain (AID 157). The conditions noted are these: S. cerevisiae mec2-1 strain, hits give high values. In short, it runs like this:
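Yeast mec2-1 mutant treated with compound. Readout: growth inhibition vs vehicle controls.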

A short description of assay [3]: NCI Yeast Anticancer Drug Screen. Data for the sgs1 mgt1 strain (AID 161).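 Note: 0% = growth of cultures given vehicle only.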 The conditions noted are these: S. cerevisiae sgs1 mgt1 strain, hits give high values. An outline of the steps:
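Inhibition of yeast growth, normalised to vehicle-treated controls, is reported for a strain bearing genetic alterations in DNA damage repair.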

Assay [4] in a line: NCI Yeast Anticancer Drug Screen. Data for the cln2 rad14 strain (AID 165).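 Note: 0% = growth equal to vehicle treated cultures.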 The conditions noted are these: S. cerevisiae cln2 rad14 strain, hits give high values. In short, it runs like this:
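cln2 rad14 yeast strain; compound exposure; growth inhibition read vs vehicle controls.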

Assay [5] in a line: NCI Yeast Anticancer Drug Screen. Data for the bub3 strain (AID 167). The conditions noted are these: S. cerevisiae bub3 mutant strain, hits give high values. An outline of the steps:
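Screening used yeast with an engineered genetic alteration affecting cell cycle control. Compound-exposed cultures were compared with vehicle cultures, and reduced growth was taken as inhibition.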

The nature of assay [6]: NCI Yeast Anticancer Drug Screen. Data for the mlh1 rad18 strain (AID 175). The conditions noted are these: S. cerevisiae mlh1 rad18 strain growth inhibition, hits give high values. An outline of the steps: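 Yeast w/ defined DNA-repair lesions; compound exposure; growth vs vehicle controls → % inhibition.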
Setting [7] is: at 5.0 µM (retest, dose inferred, filed as 0.5).
[8] abbreviates: at 50.0 µM (retest, dose inferred, filed as 5.0).

Data on nine compounds can be found in PubChem BioAssay (NCI).

The panel holds about 79,000 compounds, 15% with a hit somewhere; the sample as a whole holds those more often. A number with no mark means an inactive call. The source made the active and inactive calls. Cut-off read from the data, not from the text of the source: active = growth inhibition above about 70%; inactive = the rest.

Consider `Cc1cc(Cl)n2c(nc3ccccc32)c1C#N`, for which the growth inhibition in assay [1] (setting [7]) was 13%; in assay [1] (setting [8]) it was 90% (active); in assay [1] (at 50.0 µM), 98.2% (active); in assay [2] (setting [7]) it was 23%; in assay [2] (setting [8]) it was 97% (active); in assay [2] (at 50.0 µM) it was 98.5% (active). Besides, the growth inhibition in assay [3] (setting [7]) was 16%; in assay [3] (setting [8]), 94% (active); in assay [3] (at 50.0 µM) it was 99% (active); in assay [4] (setting [7]) it was 2%; in assay [4] (setting [8]), 89% (active); in assay [4] (at 50.0 µM), 96.8% (active). Moreover, the growth inhibition in assay [5] (setting [7]) was 18%; in assay [5] (setting [8]) it was 92% (active); in assay [5] (at 50.0 µM), 98% (active); in assay [6] (setting [7]), 28%; in assay [6] (setting [8]), 94% (active); in assay [6] (at 50.0 µM), 98.3% (active).

`Cc1nc2c([N+](=O)[O-])c(N3CCCCC3)c([N+](=O)[O-])cc2[nH]1`: the growth inhibition was 10% in assay [1] (setting [7]); 97% (active) in assay [1] (setting [8]); 98.8% (active) in assay [1] (at 50.0 µM); 13% in assay [2] (setting [7]); 98% (active) in assay [2] (setting [8]); 99% (active) in assay [2] (at 50.0 µM). In addition, the growth inhibition in assay [3] (setting [7]) is 13%; in assay [3] (setting [8]), 98% (active); in assay [3] (at 50.0 µM), 99.1% (active); in assay [4] (setting [7]), 17%; in assay [4] (setting [8]), 94% (active); in assay [4] (at 50.0 µM), 97.7% (active). Also, the growth inhibition in assay [5] (setting [7]) was 0%; in assay [5] (setting [8]), 83% (active); in assay [5] (at 50.0 µM), 98.7% (active); in assay [6] (setting [7]), 8%; in assay [6] (setting [8]) it was 98% (active); in assay [6] (at 50.0 µM) it was 99.1% (active).

As for `CCNCC(O)COc1ccc2c(c1)[n+]([O-])nc(N)[n+]2[O-]` (configuration not stated), the growth inhibition is 39% in assay [1] (setting [7]); 75% (active) in assay [1] (setting [8]); 61.1% in assay [1] (at 50.0 µM); 31% in assay [2] (setting [7]); 88% (active) in assay [2] (setting [8]); 70% (active) in assay [2] (at 50.0 µM). Further, the growth inhibition in assay [3] (setting [7]) is 42%; in assay [3] (setting [8]) it was 60%; in assay [3] (at 50.0 µM) it was 62.8%; in assay [4] (setting [7]), 42%; in assay [4] (setting [8]), 41%; in assay [4] (at 50.0 µM), 40.9%. The growth inhibition in assay [5] (setting [7]) is 47%; in assay [5] (setting [8]) it was 84% (active); in assay [5] (at 50.0 µM), 63%; in assay [6] (setting [7]) it was 50%; in assay [6] (setting [8]), 91% (active); in assay [6] (at 50.0 µM), 58.8%.

Take `CN(C)CCCCN1c2ccccc2Sc2ccc(C(=O)c3ccccc3)cc21`: the growth inhibition in assay [1] (setting [7]) was 0%; in assay [1] (setting [8]), 65%; in assay [1] (at 50.0 µM), 99.8% (active); in assay [2] (setting [7]) it was -2%; in assay [2] (setting [8]), 81% (active); in assay [2] (at 50.0 µM) it was 99.8% (active). Besides, the growth inhibition was 3% in assay [3] (setting [7]); 79% (active) in assay [3] (setting [8]); 99.8% (active) in assay [3] (at 50.0 µM); 2% in assay [4] (setting [7]); 70% (active) in assay [4] (setting [8]); 99.3% (active) in assay [4] (at 50.0 µM). Also, the growth inhibition is 4% in assay [5] (setting [7]); 77% (active) in assay [5] (setting [8]); 99.7% (active) in assay [5] (at 50.0 µM); 0% in assay [6] (setting [7]); 82% (active) in assay [6] (setting [8]); 99.6% (active) in assay [6] (at 50.0 µM).

Regarding `Cc1ccnc(NS(=O)(=O)c2ccc(N=Cc3c4ccccc4nc4cc(Cl)ccc34)cc2)n1`, the growth inhibition in assay [1] (setting [7]) was 58%; in assay [1] (setting [8]), 15%; in assay [1] (at 50.0 µM), 99.4% (active); in assay [2] (setting [7]), 32%; in assay [2] (setting [8]), 38%; in assay [2] (at 50.0 µM), 99.2% (active). The growth inhibition in assay [3] (setting [7]) was 41%; in assay [3] (setting [8]), 23%; in assay [3] (at 50.0 µM), 99.4% (active); in assay [4] (setting [7]), 16%; in assay [4] (setting [8]), 1%; in assay [4] (at 50.0 µM), 99% (active). For the same compound, the growth inhibition in assay [5] (setting [7]) is 40%; in assay [5] (setting [8]) it was -2%; in assay [5] (at 50.0 µM), 58.1%; in assay [6] (setting [7]), 24%; in assay [6] (setting [8]), 11%; in assay [6] (at 50.0 µM) it was 99.3% (active).

Take `Clc1ccc(CN2COc3c(cc(Cl)c4cccnc34)C2)cc1`: the growth inhibition is 4% in assay [1] (setting [7]); 71% (active) in assay [1] (setting [8]); 7.5% in assay [1] (at 50.0 µM); 1% in assay [2] (setting [7]); 56% in assay [2] (setting [8]); 63.3% in assay [2] (at 50.0 µM). Besides, the growth inhibition was 1% in assay [3] (setting [7]); 99% (active) in assay [3] (setting [8]); 16.5% in assay [3] (at 50.0 µM); 1% in assay [4] (setting [7]); 99% (active) in assay [4] (setting [8]); 98.8% (active) in assay [4] (at 50.0 µM). For the same compound, the growth inhibition in assay [5] (setting [7]) was -6%; in assay [5] (setting [8]), 55%; in assay [5] (at 50.0 µM), 99.2% (active); in assay [6] (setting [7]), -7%; in assay [6] (setting [8]) it was 99% (active); in assay [6] (at 50.0 µM) it was 24.1%.

With `Nc1ncnc2c1c(-c1ccccc1)cn2-c1ccccc1`, the growth inhibition in assay [1] (setting [7]) was 38%; in assay [1] (setting [8]) it was 78% (active); in assay [1] (at 50.0 µM) it was 97.8% (active); in assay [2] (setting [7]) it was 31%; in assay [2] (setting [8]) it was 58%; in assay [2] (at 50.0 µM), 97.3% (active). The growth inhibition was 71% (active) in assay [3] (setting [7]); 93% (active) in assay [3] (setting [8]); 99% (active) in assay [3] (at 50.0 µM); 20% in assay [4] (setting [7]); 53% in assay [4] (setting [8]); 95.2% (active) in assay [4] (at 50.0 µM). For the same compound, the growth inhibition is 29% in assay [5] (setting [7]); 81% (active) in assay [5] (setting [8]); 95.8% (active) in assay [5] (at 50.0 µM); 27% in assay [6] (setting [7]); 82% (active) in assay [6] (setting [8]); 98.5% (active) in assay [6] (at 50.0 µM).

Take `O=NNc1nc(-c2ccccn2)nc2ccccc12`: the growth inhibition is -7% in assay [1] (setting [7]); 96% (active) in assay [1] (setting [8]); 96.5% (active) in assay [1] (at 50.0 µM); 7% in assay [2] (setting [7]); 99% (active) in assay [2] (setting [8]); 97.9% (active) in assay [2] (at 50.0 µM). Moreover, the growth inhibition in assay [3] (setting [7]) was -4%; in assay [3] (setting [8]), 97% (active); in assay [3] (at 50.0 µM), 98.2% (active); in assay [4] (setting [7]) it was -2%; in assay [4] (setting [8]) it was 92% (active); in assay [4] (at 50.0 µM), 41.2%. The growth inhibition in assay [5] (setting [7]) was -14%; in assay [5] (setting [8]) it was 98% (active); in assay [5] (at 50.0 µM), 19.9%; in assay [6] (setting [7]) it was 1%; in assay [6] (setting [8]) it was 99% (active); in assay [6] (at 50.0 µM), 98.5% (active).

Turning to `O=C(OCCCN1CCCC1)C(c1ccccc1)C1CCCCC1` (configuration not stated), the growth inhibition was 20% in assay [1] (setting [7]); 67% in assay [1] (setting [8]); 63.8% in assay [1] (at 50.0 µM); 9% in assay [2] (setting [7]); 87% (active) in assay [2] (setting [8]); 52.4% in assay [2] (at 50.0 µM). Besides, the growth inhibition in assay [3] (setting [7]) is 23%; in assay [3] (setting [8]) it was 91% (active); in assay [3] (at 50.0 µM), 85.9% (active); in assay [4] (setting [7]), 13%; in assay [4] (setting [8]) it was 81% (active); in assay [4] (at 50.0 µM), 79.8% (active). For the same compound, the growth inhibition in assay [5] (setting [7]) is 33%; in assay [5] (setting [8]), 91% (active); in assay [5] (at 50.0 µM), 54.4%; in assay [6] (setting [7]), 42%; in assay [6] (setting [8]) it was 95% (active); in assay [6] (at 50.0 µM), 80.2% (active).
